In the library only some 4.7% were active in any assay of this set; here they are far more common.
TRHR enhancer: qHTS for Small Molecule Agonists and Allosteric Enhancers of Human TRH Receptor: Primary Screen for Enhancers. Thyrotropin-releasing hormone receptor (Homo sapiens), P34981. enhancement, % at 2 µM. hit rate 0.66% among 360,000. TRHR cells, fluo-8 calcium fluorescence, EC20 TRH enhancement; in the data active means enhancement above about 30%
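Enhancer read-out: after compound pinning and an initial kinetic agonist-mode read, an EC20 of TRH (10 nM final) was injected and fluo-8 calcium signal (Ex 480/Em 530) followed at 1 s/cycle for 100 cycles in TRHR-expressing cells.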
D1 agonist: Allosteric Agonists of the Human D1 Dopamine Receptor: qHTS; D(1A) dopamine receptor (Homo sapiens), P21728; activation, % at 2 µM; AID 504660, 2011; hit rate 1% among 360,000; HEK293 T-REx D1 cells, calcium flux, agonist mode
Target sequence (P21728 whole entry, looked up): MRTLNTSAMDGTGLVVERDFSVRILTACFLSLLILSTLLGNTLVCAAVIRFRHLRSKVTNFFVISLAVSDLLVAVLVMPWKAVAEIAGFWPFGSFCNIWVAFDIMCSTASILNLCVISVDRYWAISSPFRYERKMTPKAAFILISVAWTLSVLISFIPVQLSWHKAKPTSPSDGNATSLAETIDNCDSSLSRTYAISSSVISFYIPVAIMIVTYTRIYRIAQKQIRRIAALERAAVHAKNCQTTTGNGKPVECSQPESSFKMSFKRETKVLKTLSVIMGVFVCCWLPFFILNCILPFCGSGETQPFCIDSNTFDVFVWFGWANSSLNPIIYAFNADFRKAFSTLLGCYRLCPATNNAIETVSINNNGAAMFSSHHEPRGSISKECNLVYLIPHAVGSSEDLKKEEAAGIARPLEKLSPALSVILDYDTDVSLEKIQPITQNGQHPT
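Tetracycline-induced HEK293 TREx D1 cells, force-coupled to calcium signalling, were dye-loaded with a no-wash calcium kit. Compound was pin-added after a 10 s baseline. Fluorescence was read kinetically at 1 cycle/s for 180 s, with calcium rises flagged as agonism.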
D1 antagonist: Antagonist of Human D 1 Dopamine Receptor: qHTS; D(1A) dopamine receptor (Homo sapiens), P21728; HEK293 TREx D1 cells, calcium flux, dopamine EC80; active compounds read low; activity change, negative = inhibition, % at 10 µM; hit rate 3.2% among 360,000; in the data active means activity change below about -30%
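Antagonism measured as reduced calcium response to an EC80 dopamine addition following 180 s compound pre-read; cells were inducible HEK293 Trex D1 plated overnight at 30 C, read kinetically at 1 cycle/sec.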
TRHR agonist: qHTS for Small Molecule Agonists and Allosteric Enhancers of Human TRH Receptor: Primary Screen for Agonists. AID 493084, 2011. Thyrotropin-releasing hormone receptor (Homo sapiens), P34981. activation, % at 2 µM. TRHR cells, calcium flux fluo-8, FDSS agonist mode. hit rate 0.18% among 360,000
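TRHR-expressing cells, plated overnight in medium with 10% serum, were loaded with fluo-8 calcium dye at room temperature. After a 10 s baseline, library compound was pin-added and calcium release was recorded kinetically (ex 480/em 530) as agonist response.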
D1 potentiator: Potentiators of Human D1 Dopamine Receptor: qHTS; D(1A) dopamine receptor (Homo sapiens), P21728; hit rate 0.036% among 360,000; AID 504651, 2011; potentiation, % at 10 µM; HEK293 TREx D1 cells, calcium flux, dopamine EC20 potentiation; in the data active means potentiation above about 30%
Each line names hits and unclear results; the compound was inactive in the other large screens; ! = not active in a repeat. Unless noted, no stated cut-off is given here; in the data, active means activation above about 30%; inactive means the rest.

COc1ccc(N2CCN(C(=O)CCC(=O)N3CCOc4ccc(Cl)cc43)CC2)cc1	none
CCc1cccc(-n2c(=O)c3cccnc3n2CC(=O)Nc2ccc(OC)c(Cl)c2)c1	D1 antagonist -63
CCN(CC(=O)Nc1cccc(S(=O)(=O)N(C)c2ccccc2)c1)Cc1ccccc1	none
Cc1ccc(OCc2nc(C#N)c(NCCCn3ccnc3)o2)cc1	none
COc1cc(C)ccc1OCCCCOc1ccccc1C(C)=O	D1 antagonist -49
Cc1nnc(SCC(=O)Nc2sc3c(c2C(N)=O)CCC(C)C3)[nH]c1=O (configuration not stated)	D1 antagonist -47
c1ccc(Oc2ccc(-c3ccnc4nc(N5CCOCC5)nn34)cc2)cc1	TRHR enhancer 33.4
COC(=O)c1c(-c2ccc(Cl)cc2)noc1N1CCN(c2ccc(C)cc2C)CC1	none
COC(=O)NC1c2ccccc2Oc2ccccc21	D1 agonist 74.6
O=C(COc1ccc([N+](=O)[O-])cc1)NCc1ccncc1	none
CCOc1ccc(NC(=O)CN(Cc2ccccc2)S(=O)(=O)c2ccc3nc(C)sc3c2)cc1	none
CS(=O)(=O)c1ccc2nc(NC(=O)CCNC(=O)c3ccc(Cl)cc3)sc2c1	D1 antagonist -47.2
CCOC(=O)C1CCCN(C(=O)c2cc3cc(F)ccc3[nH]2)C1 (configuration not stated)	none
COc1cc(C2C(C(=O)C(C)(C)C)=C(O)C(=O)N2Cc2ccccc2)ccc1O (configuration not stated)	none
Cc1csc2nc(CNS(=O)(=O)N(C)C)cn12	D1 antagonist -72 (no result: D1 potentiator)
Clc1cccc(Cl)c1CNc1ccc(N2CCCC2)cc1	TRHR enhancer 31.0
Cc1cc(OCc2cc(C(=O)N(C)CCOc3ccccc3)no2)cc(C)c1Cl	D1 agonist 37
CCn1cc(CN2CCC(C(=O)Nc3cccc(-c4cscn4)c3)CC2)cn1	none
CC(=O)Nc1c(C)nn(-c2ccc([N+](=O)[O-])cc2)c1C	TRHR enhancer 36.9
COc1ccccc1OCCNC(=O)C(CCSC)NC(=O)c1ccccc1Cl (configuration not stated)	none
Cc1cc(N)c(NC2=CC(=O)CC(C)(C)C2)cc1C	D1 agonist 31
CCOc1ccc(Br)cc1C1C(C(=O)OC)=C(C)NC2=C1C(=O)c1ccccc12 (configuration not stated)	none
COc1cccc(NC(=O)Nc2ccc3nc(N4CCN(C)CC4)cc(C)c3c2)c1	none
O=C(CSc1cn(CC(=O)N2CCOCC2)c2ccccc12)Nc1ccccc1C(F)(F)F	none
COc1ccccc1-c1noc2ncnc(Nc3ccccc3C)c12	none
Cc1ccc(/C=C2\Oc3c(ccc(O)c3CN3CCN(CCO)CC3)C2=O)cc1	D1 agonist 32.2
CC(NCc1ccc(S(N)(=O)=O)cc1)C(=O)Nc1cc([N+](=O)[O-])ccc1Cl (configuration not stated)	none
Nc1nc(COC(=O)CCC(=O)c2ccccc2)nc(Nc2ccccc2)n1	D1 antagonist -32.0
CCN(CC)CCNC(=O)Cn1cnc2sc(C)c(S(=O)(=O)N3CCC(C)CC3)c2c1=O	none
CC(C)(C)c1ccc(-c2nc(C#N)c(NCCCn3ccnc3)o2)cc1	D1 agonist 36
CCCCNC(=O)c1cc2c(=O)n3cccc(C)c3nc2n1C	none
COc1ccc(N(C)S(=O)(=O)c2cccc(C(=O)NC3=NCCS3)c2)cc1	D1 antagonist -39
Oc1ccc(/C=C/c2ccc3cccc(O)c3n2)cc1Br	D1 agonist 37
Cc1cccc(NC(=O)c2oc3ccccc3c2NC(=O)Cc2coc3cc(C)cc(C)c23)c1	none
O=C(COc1ccc([N+](=O)[O-])cc1)NNC(=O)Nc1ccc([N+](=O)[O-])cc1	none
COc1ccc(CNC(=O)COC(=O)CO/N=C(\C)c2ccc3c(c2)OCO3)cc1	D1 antagonist -33

High-throughput results from PubChem BioAssay.
